Here are results for 37 molecules from PubChem BioAssay AID720565 (National Center for Advancing Translational Sciences (NCATS), 2013).

Several values for one entry are separate records, joined by “and”; a condition that tells them apart may be missing. Equal entries are not always repeated. Records with an inconclusive call do not appear. Activity calls are given as the source filed them. Calls come from the whole dose curve; as a rule, active = well fitted activation curve with a large enough effect; inconclusive = small, poorly fitted or top-dose-only effect; inactive = no such curve, though single readings can be large or run the other way.
Potency is the fitted concentration of half-maximal effect.

This test in a line: qHTS for small molecules that induce genotoxicity in ELG1 expressing cells: Confirmatory Assay for Cherry-picked Compounds. For activation: % of control where 0% means no effect. Note: nearly all actives have a fitted effect of over 35% in size. Conditions: ELG1-luciferase reporter cells, luminescence, 16 h; series mostly up to 46.1 µM; activation: at the top concentration. The method in brief:
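Cells carrying the ELG1-luciferase reporter were exposed to compound for 16 hr at 37 C, 5% CO2, at 2,000 cells per well. Rise in luciferase activity, read with ONE-Glo after 30 min at room temperature, indicates genotoxic stress.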
On the technique in general: Quantitative high-throughput screening tests each substance at several concentrations.
With `CC(=O)NC12CC3CC(C1)CC(C(=O)OCC(=O)c1cc(C)n(C)c1C)(C3)C2`, the Potency is 2.81 µM (active).

`O=C(CSc1nnc(-c2csc3c2CCCC3)o1)Nc1ccccc1`: the Potency is 575 nM (active) and 561 nM (active).

Regarding `CCc1ccc(OCC(=O)Nc2ccc(-c3nc4ccccc4o3)c(O)c2)cc1`, the Potency is 14.1 µM (active).

Consider `O=C(OCC(=O)N1CCCCC1)c1cccs1`, for which the Potency was 14.1 µM (active).

Turning to `Cn1cccc1C(=O)OCC(=O)Nc1sccc1C#N`, the Potency was 15.8 µM (active).

As to `Fc1ccc2cc(CCO[C@H]3CCCCO3)ncc2c1`, the Potency is 3.97 µM (active).

For the molecule `N#Cc1ccsc1NC(=O)CSc1nncs1`, the Potency was 12.5 µM (active).

As for `O=C(c1cc2ccccc2[nH]1)c1cc2cc(O)ccc2[nH]1`, the Potency was 7.05 µM (active).

For `COc1cc(/C=C(\C#N)C(=O)Nc2cccc(C(=O)O)c2)ccc1OCc1ccc(F)cc1`, the Potency is 28.1 µM (active).

Take `COc1ccc(/C=C/c2cnc3ccccc3n2)cc1OC`: the Potency was 0.112 µM (active).

In the case of `CN(C)c1cccc(-c2ccnc(N3CCC(C(N)=O)CC3)n2)c1`, the Potency is 0.5 µM (active).

Regarding `CC(=O)OCC1=C[C@H]2[C@@H]3C(C)(C)[C@]3(OC(C)=O)C[C@@H](C)[C@]2(O)[C@@H]2C=C(C)C(=O)[C@@]2(O)C1`, the Potency is 2.23 µM (active).

In the case of `CC1CCc2nc(-c3cc4ccc(O)cc4oc3=O)sc2C1` (configuration not stated), the Potency is 1.26 µM (active).

`O=C(CSc1nnc(-c2cccc(Cl)c2)o1)Nc1ccc2c(c1)OCCO2`: the Potency was 15.8 µM (active).

As to `O=c1[nH]c(=O)n([C@@H]2O[C@H](CO)[C@@H](O)[C@H]2O)cc1F`, the Potency is 3.97 µM (active).

For `C(=C\c1ccc2ccccc2n1)/c1ccc2ccccc2n1`, the Potency was 0.792 µM (active).

For `COc1cc2cc(C)c(SCC(=O)N3CCOCC3)nc2cc1OC`, the “activation” value is 2.87% (inactive).

In the case of `CN(C)c1cccc(-c2nnc(N3CCC(C(N)=O)CC3)s2)c1`, the Potency was 4.99 µM (active).

Take `Oc1cc(-c2ccc(N3CCCCC3)nc2)cc2cccnc12`: the Potency is 25 µM (active).

With `CCn1c(=O)n(CC)c2cc(S(=O)(=O)N3CCCCC3)c(C)cc21`, the “activation” value was 26.9% (inactive).

On to `CC(=O)c1c(C)[nH]c(C(=O)Nc2cccc(S(=O)(=O)N3CCCC3)c2)c1C`, for which the Potency was 15.8 µM (active).

As to `O=C(OCC(=O)N1CCc2ccccc2C1)c1c(F)cccc1Cl`, the Potency is 9.96 µM (active).

For the molecule `O=c1[nH]c(-c2ccc(-c3cccc(Cl)c3)o2)nc2ccccc12`, the Potency was 1.12 µM (active) and 1.41 µM (active).

Turning to `CN(C)c1ccc(C=Nc2cncc3ccccc23)cc1`, the Potency was 0.889 µM (active).

Consider `COc1ccc2c(C)cc(SCC(=O)N3CCOCC3)nc2c1`, for which the “activation” value is -2.8% (inactive).

On to `O=C(Nc1ccccn1)c1sc2ccccc2c1Cl`, for which the Potency was 0.223 µM (active).

As to `C[C@@H]1CC2[C@@H]3CCC4=CC(=O)C=C[C@]4(C)[C@@]3(F)[C@@H](O)C[C@]2(C)[C@@]1(O)C(=O)NCCCCCCOC[C@H]1O[C@@H](n2cnc3cc(Cl)c(Cl)cc32)[C@@H]2OC(C)(C)O[C@@H]21` (some centres not stated), the Potency was 2.29 µM (active).

On to `CN(C)c1ccc(/C=C2\C=Cc3ccccc32)c(F)c1`, for which the Potency is 1.41 µM (active).

For `COc1ccc(-c2nnc(SC(C)C(=O)Nc3cccc(Cl)c3)o2)cc1` (configuration not stated), the Potency was 12.5 µM (active).

Turning to `CC(=O)Oc1ccc(-c2nc(-c3ccccc3)no2)cc1`, the Potency is 2.81 µM (active).

On to `COc1cccc(/C=C/C(=O)OCC(=O)c2ccccc2)c1OC`, for which the Potency was 3.53 µM (active).

With `CNc1ccc(/C=C2\C=Cc3ccccc32)cc1`, the Potency is 0.792 µM (active).

Take `Oc1ccc(CCc2ccccc2F)c2cccnc12`: the Potency was 14.1 µM (active).

Turning to `O=c1nc2sc3ccccc3n2c(=O)n1-c1cccc(Cl)c1`, the Potency was 5 µM (active).

In the case of `CCN(CC)S(=O)(=O)c1ccc(N2CCOCC2)c(NC(=O)c2[nH]c(C)c(C(C)=O)c2C)c1`, the Potency was 12.5 µM (active).

With `O=C1CCCC(=NNC(=O)c2cc3ccccc3cc2O)C1`, the Potency was 15.8 µM (active).

`Cc1ccc2c(c1)C/C(=C/c1ccc(N(C)C)cc1)C2=O`: the Potency is 7.05 µM (active).
